Experimental findings from the OligoGym collection are described below.
Further: reference of the scale not given here.

In the first experiment the target is PTBP2. Kind of experiment: pooled miR-30 sensor sort-seq; sequence = guide strand. The following applies: shRNA.
For the sequence TAGCTGTACAGTCTGATGTTTA, the sensor-assay potency score (higher = more potent) is -0.892. Take TGAACTAGCTAGACCAGTCTGC: the sensor-assay potency score (higher = more potent) was determined as 0.184.

The sequence TTAAAGTCAGATCTATTCCTAA showed a sensor-assay potency score (higher = more potent) of 0.0356.

In the case of TTTAATGTATTATCTGTCTTTA, the sensor-assay potency score (higher = more potent) was -0.808.

Turning to TTATCTTCAATACAGCACCAAA, the sensor-assay potency score (higher = more potent) was -1.15. On the same count and under the same terms, then TTAACCATAGTAATAGCTGCTT, with 0.167; and TTGCTAACCAACAGGACTGTAT, with -0.182; and TTGGCTGTAACTACCATGCTGC, with -0.376.

Sequence TAACCATAGTAATAGCTGCTTC displayed a sensor-assay potency score (higher = more potent) of -0.782. TTCATTTAAATTGCTAACCAAC had a sensor-assay potency score (higher = more potent) of -1.15. Still for that read-out and setting: as for TTTAGTTCTTTGTGATTCGAGT, the figure is -0.551.

The target of another experiment is PTGDR. The experiment is described as above. Conditions: shRNA.
For the sequence TCTGCTTCTTCAGAGGTCCTGT, the sensor-assay potency score (higher = more potent) is 0.273.

TACTGTTAAATCATACTCCTTG registered a sensor-assay potency score (higher = more potent) of 0.542. In turn, TGTACTTACACATTGAAGGTAC had a sensor-assay potency score (higher = more potent) of 0.268. For TAAATTTCAAAAACAACTGTAT, the sensor-assay potency score (higher = more potent) was -0.297. On to TTAGTGGAATTGCTGCACCGGC, for which the sensor-assay potency score (higher = more potent) is -1.14. In turn, TTTAAGACTTTTAACACTGGTT displayed a sensor-assay potency score (higher = more potent) of -0.351. On the same count and under the same terms, as for TTTTTATGAATGTCCATCGTAT, the figure is -0.379; as for ATTAACTGGACAATTATCCTAA, 0.137; as for TAGGCAGCCAGCACCACCGGGC, -0.802. On the same count and under the same terms, as for TACAGTGAGTCACACACTGGTT, the figure is -0.86; as for TTGATTCCTACTGACACCCTTG, 0.657. Consider TATCCTAACACACCTCTCCAAA, for which the sensor-assay potency score (higher = more potent) is -1.13.

In a further experiment the target is PTGDS. The experiment is described as above. Conditions: shRNA.
For the sequence TCCGGTAGCTGTAGGAGCCGAG, the sensor-assay potency score (higher = more potent) was -0.81. With TTGCACATGGACAACGCCGCCT, the sensor-assay potency score (higher = more potent) was -0.424. The same measure, in the same setting: as for TGAATTTCTCCTTTAACTCAGC, the figure is -0.751; as for AAGACAATGGTATCCTCTGTGA, -0.868. The sequence TTCTCCTTTAACTCAGCCCTGG returned a sensor-assay potency score (higher = more potent) of -0.867.

On to TTTTTCCTGAGGAAGGTGGAGG, for which the sensor-assay potency score (higher = more potent) is -1.

In turn, TTATTGTGCAGGATGAAGCCTG showed a sensor-assay potency score (higher = more potent) of -0.188. The same measure, in the same setting: then TAGTCGGTCTCCACCACTGACA, with -1.34; and TTGGGCTGCACGGAGACCTGGG, with -0.764.

Regarding TTTCTCCTTTAACTCAGCCCTG, the sensor-assay potency score (higher = more potent) is -1.14. Same read-out and setting: as for TACTGGTCGTAGTCGGTCTCCA, the figure is -0.484.

The next experiment concerns the target PTGFRN. The experiment is described as above. Conditions: shRNA.
As for TTTGCTAACATCCCGAACCAGT, the sensor-assay potency score (higher = more potent) is -0.807.

TTGGAGAAGACATCCTTGCTTT: the sensor-assay potency score (higher = more potent) is -0.201.

For the sequence TTAACCATTAAAAAGCTGCAGT, the sensor-assay potency score (higher = more potent) is -0.442. On to TAAAACAACGCCATCCACCCGT, for which the sensor-assay potency score (higher = more potent) is -0.0584.

For TTTTCTTTGCTAACATCCCGAA, the sensor-assay potency score (higher = more potent) is -0.589.
